Assay results reported in PubChem BioAssay (NCI).
This is part of a sample that, as a whole, favours compounds with a hit. Of some 83,000 tested, about 20% had one in any assay.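 For each line, cells grew in 96-well plates with the test compound present at a single concentration for 48 hours.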 Unmarked numbers belong to inactive results. Active and inactive are the calls of the source. The calls were made as follows: active = growth percent below 10; inactive = the rest.

tested on: HL-60(TB) leukemia; assay: NCI-60 one-dose screen, 48 h (100 = growth as untreated, 0 = no growth, -100 = all killed); conditions: 10 µM unless noted

Q: With `COc1cc(/C=N\NC(=O)CN2CCN(c3cc4c(cc3F)c(=O)c(C(=O)N/N=C/c3cc(OC)c(OC)c(OC)c3)cn4C3CC3)CC2)cc(OC)c1OC` as the molecule, how does the growth read?
A: -10.2% (active)

Q: With `COc1ccc(-c2nc3sc(-c4ccc(Cl)cc4)cn3n2)cc1` as the molecule, how does the growth read?
A: 105%

Q: With `COc1ccc2oc(=O)cc(-c3nc4ccc(N)cc4[nH]3)c2c1` as the molecule, how does the growth read?
A: 101%

Q: With `O=C(N/N=C\c1cc(Cl)ccc1[N+](=O)[O-])c1ccco1` as the molecule, how does the growth read?
A: 107%

Q: With `O=C(CSc1nc2ccc([N+](=O)[O-])cc2[nH]1)Nc1ccc(Br)cc1` as the molecule, how does the growth read?
A: 39.4%

Q: How did the growth turn out when `COc1ccc(N=C2CSc3nnc(-c4cc(F)c(Cl)cc4Cl)n3N2)cc1` was run?
A: -48% (active)

Q: `COC(=O)C1(C)Cc2cc(OC(C)=O)c(OC(C)=O)cc2N1` (stereo not given) was tested. Which growth did it give?
A: 19.8%

Q: Which growth does the source give for `CCN(CC)c1ccc(C(=O)c2ccccc2)cc1` here?
A: 87.4%

Q: Which growth does the source give for `CN1C(=O)N(C)C2Nn3c(s/c(=C4\C(=O)N(CCc5ccccc5)c5ccccc54)c3=O)=NC21` (stereo not given) here?
A: 56.9%

Q: With `CCS(=O)(=O)N1CCN(c2ccc(Nc3ncc(C(N)=O)c(NC4CC4)n3)cc2)CC1` as the molecule, how does the growth read?
A: 71.2%

Q: For `O=C(/C=C/c1ccccn1)c1ccccc1O`, which growth is on record?
A: 13.1%

Q: How did the growth turn out when `CCN1C(=O)N(CC)C2C1N=C(SC)N2/N=C/C=C/c1ccccc1OC` (stereo not given) was run?
A: -13.4% (active)

Q: `CCN1CCN(c2ccc(Nc3ncnc4c3nnn4CCc3cc(OC)cc(OC)c3)cc2)CC1` was tested. Which growth did it give?
A: 87.8%

Q: With `CC(C)CCCC(=O)O` as the molecule, how does the growth read?
A: 109%

Q: How did the growth turn out when `O=C1c2ccccc2C(=O)c2c1ccc1c(=O)n(-c3ccccc3C(F)(F)F)nnc21` was run?
A: -42% (active)

Q: Which growth does the source give for `COc1cc(N=Nc2ccc(O)c3ncccc23)c2ncccc2c1` here?
A: -14.1% (active)

Q: How did the growth turn out when `Cc1cc2nc3c4cc(Cl)ccc4n(CCN(C)C)c3nc2cc1C` was run?
A: 20%

Q: With `CC(C)n1c2ccc(Br)cc2c2c3c(c4c5ccccc5ccc4c21)C(=O)NC3=O` as the molecule, how does the growth read?
A: 100%

Q: For `O=C(CSc1nccc(Nc2ccc(S(=O)(=O)Nc3nccs3)cc2)n1)c1ccc(F)cc1`, which growth is on record?
A: 104%

Q: Which growth does the source give for `CCOC(=O)c1ccccc1OC(=O)NNc1ccccc1` here?
A: -7.77% (active)

Q: Which growth does the source give for `CCCCCCN(CCCCCC)CCCNc1nccc2ccccc12` here?
A: -1.22% (active)

Q: How did the growth turn out when `O=c1cc(C2NNC(=S)N2)c2ccc3ccccc3c2o1` (stereo not given) was run?
A: 102%

Q: For `Cl.Fc1c[c-]c(-c2ccccn2)c(F)c1.[Pt].c1ccc([PH+](c2ccccc2)c2ccccc2[PH+](c2ccccc2)c2ccccc2)cc1`, which growth is on record?
A: -24.7% (active)

Q: How did the growth turn out when `C=C1C(=O)O[C@H]2[C@H]1CC/C(COC(=O)NCc1cccc(OC)c1)=C\CC[C@@]1(C)O[C@@H]21` was run?
A: -38.6% (active)

Q: For `C=CCc1cc(Nc2c3ccc(Cl)cc3nc3ccc(OC)cc23)cc(CN(CC)CC)c1O`, which growth is on record?
A: -17% (active)

Q: For `O=C(Nc1ccc(Br)cc1)c1ccc(Cl)c(Cl)c1`, which growth is on record?
A: 19.4%

Q: How did the growth turn out when `CCCc1cc(NC)nc(S(=O)(=O)CC)n1` was run?
A: 127%

Q: With `CC(C)CNCC(=O)Nc1ccc(Cc2ccc(NC(=O)CNCC(C)C)cc2)cc1` as the molecule, how does the growth read?
A: 38%

Q: How did the growth turn out when `CCOC(=O)C1C(=O)NC(C(=O)OCC)(C(=O)OCC)C1CC` (stereo not given) was run?
A: 106%

Q: With `COc1cc(/C=C2\C(=O)N(CC(O)COc3cc(O)c4c(=O)cc(-c5ccccc5)oc4c3)c3ccccc32)cc(OC)c1O` (stereo not given) as the molecule, how does the growth read?
A: 80.5%

Q: With `Cc1nnc(/N=C2\NC(=O)/C(=C/c3ccsc3)S2)s1` as the molecule, how does the growth read?
A: 102%

Q: How did the growth turn out when `CNC(=O)c1cc(Oc2cccc3nc(Nc4ccc(Oc5ccccc5)cc4)ccc23)ccn1` was run?
A: 87.1%

Q: For `Nc1nc(N)c2c(n1)NC(c1ccc(Cl)cc1)C1CCc3ccccc3C1=N2` (stereo not given), which growth is on record?
A: 13.5%

Q: With `COc1c(B(O)O)cccc1-c1nc2ccc3[nH]ncc3c2c2c1CCCC2` as the molecule, how does the growth read?
A: -28.1% (active)

Q: `CC1=C[C@H]2c3c(c(O)c(O)c4oc(-c5ccccc5)cc(=O)c34)[C@H](c3cc(O)c(O)c4oc(-c5ccccc5)cc(=O)c34)[C@H]2C(C)(C)C1` was tested. Which growth did it give?
A: -30.1% (active)

Q: `O=C1CSC(c2ccccc2O)N1c1nnc(Cn2cnnc2)o1` (stereo not given) was tested. Which growth did it give?
A: 61.1%

Q: How did the growth turn out when `CCOC(=O)Nc1ccc2c(c1)C(=O)N(CCOC)c1ccccc1O2` was run?
A: -17.1% (active)

Q: How did the growth turn out when `C=C(C[n+]1ccccc1)[C@@H]1CC[C@]2(C(=O)OC)CC[C@]3(C)[C@H](CC[C@@H]4[C@@]5(C)CCC(=O)C(C)(C)[C@@H]5CC[C@]43C)[C@@H]12` was run?
A: 58%

Q: Which growth does the source give for `CC1(C)[C@@H](NOCCCN)CC[C@]2(C)[C@H]3C(=O)C=C4[C@@H]5C[C@](C)(C(=O)O)CC[C@]5(C)CC[C@@]4(C)[C@]3(C)CC[C@@H]12` here?
A: -31.3% [100 µM] (active)

Q: With `Clc1ccc(CCC(Cn2ccnc2)Sc2c(Cl)cccc2Cl)cc1` (stereo not given) as the molecule, how does the growth read?
A: 2.26% (active)
